Inconclusive results are not listed. A number with no mark means an inactive call. The source made the active and inactive calls. Calls follow the shape of the dose curve; as a rule, active = well fitted cell-killing curve with a large enough effect in the repeat runs; inconclusive = weak or mixed curves, or effect the other way; inactive = flat fitted curve, though single readings scatter.
% is scaled to controls: 0 for no effect and ±100 for the full control effect.

The assay can be described thus: qHTS assay to identify small molecule antagonists of the androgen receptor (AR) signaling pathway using the MDA cell line in the presence of 0.5 nM R1881 - cell viability counter screen (AID 1259242). Also: nearly all actives have a fitted effect of over 45% in size. Particulars: MDA-kb2 viability, CellTiter-Fluor protease fluorescence, 16 h; series mostly up to 92.4 µM. The source says:
U.S. Tox21 Program National Center for Advancing Translational Sciences [NCATS] NIH Chemical Genomics Center [NCGC] U.S. Environmental Protection Agency [EPA] National Institutes of Environmental Health Sciences [NIEHS] National Toxicology Program [NTP] U.S. Food and Drug Administration [FDA] Tox21 Assay Overview: Androgen receptor (AR) is an important member of the nuclear receptor family. Its signaling plays a critical role in AR-dependent prostate cancer and other androgen related diseases. Considerable attention has been given in the past decades to develop methods to study and screen for the environmental chemicals that have the potential to interfere with metabolic homeostasis, reproduction, developmental and behavioral functions. Therefore AR binding assay for screening androgen antagonists can be used to identify potential endocrine disruptors. MDA-kb2 cells (from ATCC, deposited by Wilson et al.) were used to screen for AR inhibitors against Tox21 compound libraries. These cells are human breast carcinoma cells that were stably transfected with a luciferase reporter gene under control of the MMTV promoter that contains response elements for both androgen receptor (AR) and glucocorticoid receptor (GR). The current screening for identification of AR inhibitors against Tox21 libraries used lower concentration of (0.5 nM) R1881 as a stimulator. The cytotoxicity of the Tox21 compound libraries against MDA-kb2 cell line was tested by measuring live-cell protease activity using CellTiter-Fluor assay in the same wells.
Tox21 Assay Protocol Summary: MDA-kb2 cells (cells cultured without CO2) were dispensed at 3,000 cells/well in 4 uL of culture medium into white wall/solid-bottom 1536-well plates (Corning Life Sciences, Corning, NY) using a Multidrop Combi (ThermoFisher Scientific, Waltham, MA) dispenser. After the assay plates were incubated at a 37C and 0% CO2 for 5 hr, 23 nL of compounds dissolved in DMSO, positive controls or DMSO only was transferred to the assay plate by a Pintool station (Kalypsys, San Diego, CA). The transfer of compounds was followed by the addition of 1 uL of 0.5 nM (final concentration) agonist (R1881)/culture medium using a Flying Reagent Dispenser (FRD, Aurora Discovery, San Diego, CA). The plates were incubated at 37C and 0% CO2 for 16 hr. For cytotoxicity assay, 1 uL of CellTiter-Fluor reagent (Promega Corporation, Madison, WI) was added to each well using the FRD and after 30 min incubation at 37C and 0% CO2, The fluorescence intensity was measured using ViewLux plate reader (PerkinElmer, Shelton, CT).
For orientation: Quantitative high-throughput screening tests each substance at several concentrations.
Take `C=CCCCCCCCCCCCC`: the result was inactive.

Turning to `CCOC(=O)c1ccc(OC(=O)CCCCCN=C(N)N)cc1`, the outcome was inactive.

For the compound `Nc1ccc2cc(S(=O)(=O)O)cc(O)c2c1`, the outcome was inactive.

`Cc1[nH]cnc1-c1ccc(Cl)cc1`: the result was inactive.

On to `CCCCCCCCSCC`, for which the result was inactive.

For `CCC(C)(CCC(C)C)C(=O)O` (stereo not given), the outcome was inactive.

Turning to `CCCCCCCC/C=C\CCCCCCCC(=O)OCCCC`, the viability change, negative = cytotoxic is -4.19% [at 19 µM].

As to `CC(=O)/C=C/C1C(C)=CCC(C)C1(C)C` (stereo not given), the result was inactive.

For the compound `O=C(O)CCSSCCC(=O)O`, the result was inactive.

With `CCOC(=O)c1ncn2c1CN(C)C(=O)c1cc(F)ccc1-2`, the outcome was inactive.

On to `C=Cc1ccccn1`, for which the result was inactive.

For `O=C1c2cccc3c2[C@H](CCC3)CN1[C@@H]1CN2CCC1CC2`, the result was inactive.

For the compound `COc1ccc(C2CNC(=O)C2)cc1OC1CCCC1` (stereo not given), the outcome was inactive.

For the compound `CCN1CCc2nc(N)oc2CC1`, the outcome was inactive.

For the compound `O=C(Nc1ccc(Cl)c(Cl)c1)C1CC1`, the outcome was inactive.

As to `CC(=O)NCCCCCC(=O)O`, the outcome was inactive.

`CC(=O)NCc1c(I)c(NC(C)=O)c(I)c(C(=O)O)c1I`: the result was inactive.

As for `CCC(C)NC(N)=O` (stereo not given), the result was inactive.

Turning to `On1nnc2ccccc21`, the result was inactive.

As for `CCCCN`, the result was inactive.

On to `Nc1ccc(S(=O)(=O)Nc2ccc(Cl)nn2)cc1`, for which the result was inactive.

On to `CCCCCCCCCCCCCC`, for which the result was inactive.

Regarding `Oc1cn2c(n1)Nc1ccc(Cl)c(Cl)c1C2`, the viability change, negative = cytotoxic is 1.91% [at 19 µM].

As to `C=C(C)C(=O)OCCOP(=O)(O)OCCOC(=O)C(=C)C`, the result was inactive.

With `c1ccc2c(c1)ccc1c3ccccc3ccc21`, the result was inactive.

For `CC(S)C(=O)NCC(=O)O` (stereo not given), the outcome was inactive.

As to `O=C(CCN1CCN(CCO)CC1)N1c2ccccc2Sc2ccc(C(F)(F)F)cc21`, the result was inactive.

Consider `Cc1ccc(S(=O)(=O)O)c(C)c1`, for which the result was inactive.

As to `CC(C)(C)OC(=O)c1ccc(O)cc1`, the outcome was inactive.

Turning to `CC(N)C(=O)OC(C)(C)Cc1ccc(Cl)cc1` (stereo not given), the result was inactive.

With `OCCN(CCO)c1cccc(Cl)c1`, the result was inactive.

Take `N[C@@H](COP(=O)(O)O)C(=O)O`: the viability change, negative = cytotoxic was 4.56% [at 19 µM].

On to `COc1ccc(Br)c(C)c1`, for which the outcome was inactive.

Turning to `CCOC(=O)[C@H](CCc1ccccc1)N[C@@H](C)C(=O)N1C(=O)N(C)C[C@H]1C(=O)O`, the result was inactive.

On to `O=C(/N=N/C(=O)OCc1ccccc1)OCc1ccccc1`, for which the result was inactive.

As for `CCOCCOCCOCC`, the result was inactive.

For `CCCN1C[C@H](CSC)C[C@@H]2c3cccc4[nH]cc(c34)C[C@H]21`, the result was inactive.

On to `O=C(NCCN1CCOCC1)c1ccc(Cl)cc1`, for which the result was inactive.

For `CCCOC(=O)C(C)O` (stereo not given), the outcome was inactive.

With `CC(=O)Nc1ccc(S(=O)(=O)Cl)cc1`, the outcome was inactive.

(Values after PubChem BioAssay (Tox21).)
